Test results as given in PubChem BioAssay (NCI).
This is part of a sample that, as a whole, favours compounds with a hit. Of some 79,000 tested, about 15% had one in any assay. Unmarked numbers belong to inactive results. The source made the active and inactive calls. No stated cut-off is given here; in the data, active means growth inhibition above about 70%; inactive means the rest.

Legend:
[1] = NCI Yeast Anticancer Drug Screen. Data for the rad50 strain (AID 155);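 further: 0% = growth of vehicle-only cultures of the same strain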; conditions: S. cerevisiae rad50 strain growth inhibition, hits give high values
Procedure, shortened: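 Growth of the mutant yeast was measured after compound exposure and referenced to vehicle-treated cultures.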

[2] = NCI Yeast Anticancer Drug Screen. Data for the mec2-1 strain (AID 157); conditions: S. cerevisiae mec2-1 strain, hits give high values
Procedure, shortened: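 Yeast mec2-1 mutant treated with compound. Readout: growth inhibition vs vehicle controls.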

[3] = NCI Yeast Anticancer Drug Screen. Data for the sgs1 mgt1 strain (AID 161);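 further: 0% = growth of cultures given vehicle only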; conditions: S. cerevisiae sgs1 mgt1 strain, hits give high values
Procedure, shortened: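 Test agents were incubated with a DNA-repair-mutant yeast strain. Growth was then read and compared against vehicle-treated controls.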

[4] = NCI Yeast Anticancer Drug Screen. Data for the cln2 rad14 strain (AID 165);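 further: 0% = growth equal to vehicle treated cultures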; conditions: S. cerevisiae cln2 rad14 strain, hits give high values
Procedure, shortened: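 cln2 rad14 yeast strain; compound exposure; growth inhibition read vs vehicle controls.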

[5] = NCI Yeast Anticancer Drug Screen. Data for the bub3 strain (AID 167); conditions: S. cerevisiae bub3 mutant strain, hits give high values
Procedure, shortened: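 Whole-cell yeast assay. The mutant strain was incubated with compounds, and growth inhibition was determined by comparison with vehicle-treated cells.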

[6] = NCI Yeast Anticancer Drug Screen. Data for the mlh1 rad18 strain (AID 175); conditions: S. cerevisiae mlh1 rad18 strain growth inhibition, hits give high values
Procedure, shortened: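 Yeast w/ defined DNA-repair lesions; compound exposure; growth vs vehicle controls → % inhibition.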

[7] = at 5.0 µM (retest, dose inferred, filed as 0.5)
[8] = at 50.0 µM (retest, dose inferred, filed as 5.0)

SMILES | growth inhibition [1, 7] | growth inhibition [1, 8] | growth inhibition ([1]; at 50.0 µM) | growth inhibition [2, 7] | growth inhibition [2, 8] | growth inhibition ([2]; at 50.0 µM) | growth inhibition [3, 7] | growth inhibition [3, 8] | growth inhibition ([3]; at 50.0 µM) | growth inhibition [4, 7] | growth inhibition [4, 8] | growth inhibition ([4]; at 50.0 µM) | growth inhibition [5, 7] | growth inhibition [5, 8] | growth inhibition ([5]; at 50.0 µM) | growth inhibition [6, 7] | growth inhibition [6, 8] | growth inhibition ([6]; at 50.0 µM)
COC(=O)[CH2][Sn]([CH2]C(=O)OC)([CH]1CCCCC1)[CH]1CCCCC1 | 3% | 65% | 98.4% (active) | -3% | 45% | 97.2% (active) | 2% | 69% | 99.2% (active) | 5% | 33% | 98% (active) | 1% | 59% | 97.2% (active) | 2% | 48% | 98.5% (active)
COC1CCC(OC2CC(C3(C)CCC4(CC(O)C(C)C(C(C)/C=C(\C)C(=O)C(C)CC(C)C(=O)O)O4)O3)OC3(OC(C4OC(O)(CO)C(C)CC4C)CC3C)C2C)OC1C (configuration not stated) | 7% | 85% (active) | 61.1% | 19% | 83% (active) | 71.8% (active) | 23% | 83% (active) | 63.1% | 65% | 92% (active) | 68.6% | -5% | 59% | 58.1% | 22% | 73% (active) | 69.4%
O=C(OCCl)c1ccccc1 | 11% | -4% | 3.9% | -1% | -2% | -5.6% | -4% | 1% | 13.5% | 7% | -4% | 45.5% | 8% | 13% | -7.7% | 6% | 5% | 15.7%
O=[N+]([O-])c1ccc(Br)c([N+](=O)[O-])c1 | 83% (active) | 98% (active) | 99% (active) | 7% | 99% (active) | 99.4% (active) | 8% | 98% (active) | 99.2% (active) | -6% | 98% (active) | 98.3% (active) | -15% | 98% (active) | 98.9% (active) | 17% | 98% (active) | 99.2% (active)
CCOP(=O)(O)C(Nc1ccc(N=Nc2ccccc2)cc1)c1ccc(C(Nc2ccc(N=Nc3ccccc3)cc2)P(=O)(O)OCC)cc1 (configuration not stated) | -4% | 35% | 54% | -6% | 27% | 67.7% | 3% | 37% | 86% (active) | -8% | -6% | 41.3% | -5% | 31% | 57.5% | -5% | 31% | 90.1% (active)
CSCCC([NH-])C(=O)O.CSCCC([NH-])C(=O)O.[Zn+2] (configuration not stated) | 2% | 1% | 98.2% (active) | 1% | 1% | 99.2% (active) | 2% | -1% | 99.2% (active) | 4% | -6% | 99.2% (active) | 4% | 6% | 99% (active) | 4% | 3% | 99.3% (active)
O=C1C(CCl)(CCl)CCC12CNC(Cl)(Cl)C2 (configuration not stated) | -1% | 0% | 6.8% | -1% | 4% | 15.8% | 1% | 0% | 21.6% | 1% | 5% | 39.6% | -3% | -5% | 23.2% | -1% | 0% | 28.8%
CC1=C[C@H]2O[C@H]3C[C@H]4OC(=O)/C=C\C=C\C(=O)OCC[C@@H](C)C(O)C(=O)OC[C@@]2(CC1)[C@@]4(C)[C@]31CO1 (some centres not stated) | 99% (active) | 98% (active) | 93.5% (active) | 99% (active) | 99% (active) | 95% (active) | 100% (active) | 99% (active) | 95% (active) | 99% (active) | 98% (active) | 93.2% (active) | 99% (active) | 99% (active) | 94.3% (active) | 99% (active) | 98% (active) | 93.5% (active)
C=C1C(C)C2C(Cc3ccccc3)NC(=O)C23C(OC(C)=O)/C=C/C(C)(O)CC(C)C/C=C/C3C1O (configuration not stated) | 85% (active) | 98% (active) | 91.5% (active) | 94% (active) | 99% (active) | 92.5% (active) | 86% (active) | 99% (active) | 91.5% (active) | 86% (active) | 97% (active) | 90.7% (active) | 92% (active) | 99% (active) | 90.9% (active) | 95% (active) | 99% (active) | 89.4% (active)
